In PubChem BioAssay AID1159580 (chemical genetic matrix, 2015):
Where “and” joins values, the source holds several entries; their conditions need not be identical. Equal values may be shown once. The campaign covered roughly 5,500 compounds. About 2,000 (36%) were called active. Inconclusive results (about 18%) are left out. Cut-off read from the data, not from the text of the source: active = normalized growth mostly below about 0.91 (no sharp cut-off); inconclusive = no clear call, values can overlap the other calls; inactive = mostly above about 0.92. Some of the results follow.

Assay: chemical genetic growth profiling, strain panel (AID 1159580);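 note: tested at 20 µM; growth read once vehicle control cultures reached saturation at 30 °C; 1 = growth at the plate median or of vehicle wells; lower values mean less growth of the strain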
Conditions: S. cerevisiae deletion strains, growth OD

Measured: normalized growth

COc1cc([C@H]2Oc3cc([C@H]4Oc5cc(O)cc(O)c5C(=O)[C@@H]4O)ccc3O[C@@H]2CO)ccc1O
inactive: locus YAL013W, strain DEP1, hits give low values 1 | locus YAL021C, strain ccr4, hits give low values 0.987 | locus YAL026C, strain drs2, hits give low values 1 | locus YAL030W, strain snc1, hits give low values 1.01 | locus YBL061C, strain skt5, hits give low values 1.01 | locus YBR009C, strain hhf1, hits give low values 1 | locus YBR021W, strain FUR4, hits give low values 1.06 | locus YBR023C, strain chs3, hits give low values 1.01 | locus YBR171W, strain sec66, hits give low values 1.02 | locus YBR229C, strain ROT2, hits give low values 0.991 | locus YBR231C, strain swc5, hits give low values 1.02 | locus YBR279W, strain paf1, hits give low values 1.01 | locus YCL011C, strain gbp2, hits give low values 1 | locus YCL016C, strain dcc1, hits give low values 0.992 | locus YCL029C, strain bik1, hits give low values 0.97 | locus YCL061C, strain MRC1, hits give low values 1.01 | locus YCL069W, strain vba3, hits give low values 1.01 | locus YCR088W, strain abp1, hits give low values 1.01 | locus YDL005C, strain med2, hits give low values 1.01 | locus YDL035C, strain GPR1, hits give low values 0.987 | locus YDL040C, strain nat1, hits give low values 1.01 | locus YDL074C, strain BRE1, hits give low values 0.986 | locus YDL101C, strain DUN1, hits give low values 0.989 | locus YDL134C, strain PPH21, hits give low values 1.01 | locus YDL185W, strain tfp1, hits give low values 0.964 | locus YDL192W, strain arf1, hits give low values 0.97 | locus YDR001C, strain nth1, hits give low values 1.01 | locus YDR069C, strain doa4, hits give low values 0.998 | locus YDR101C, strain arx1, hits give low values 0.976 | locus YDR137W, strain rgp1, hits give low values 0.996 | locus YDR150W, strain NUM1, hits give low values 0.969 | locus YDR159W, strain sac3, hits give low values 0.997 | locus YDR162C, strain NBP2, hits give low values 1.02 | locus YDR195W, strain ref2 1.02 | locus YDR297W, strain sur2, hits give low values 1.02 | locus YDR318W, strain mcm21, hits give low values 0.97 | locus YDR334W, strain swr1, hits give low values 1.01 | locus YDR335W, strain msn5, hits give low values 1 | locus YDR388W, hits give low values 0.984 | locus YDR392W, strain spt3, hits give low values 0.955 | locus YDR502C, strain sam2, hits give low values 0.977 | locus YEL003W, strain gim4, hits give low values 1.01 | locus YEL037C, strain rad23, hits give low values 1.01 | locus YEL061C, strain CIN8 (second series), hits give low values 1.02 | locus YEL061C, strain CIN8, hits give low values 1 | locus YER015W, strain faa2, hits give low values 1 | locus YER016W, strain bim1, hits give low values 1.01 | locus YER110C, hits give low values 0.958 | locus YER111C, strain swi4, hits give low values 1 | locus YER155C, strain BEM2 (second series), hits give low values 1.03 | locus YER155C, strain BEM2, hits give low values 1.02 | locus YER167W, strain BCK2, hits give low values 0.992 | locus YFR010W, strain ubp6, hits give low values 0.995 | locus YGL078C, strain dbp3, hits give low values 0.965 | locus YGL086W, strain mad1, hits give low values 0.975 | locus YGL167C, strain pmr1, hits give low values 1.01 | locus YGL173C, strain kem1, hits give low values 1.01 | locus YGL227W, strain vid30, hits give low values 1.01 | locus YGL240W, strain doc1, hits give low values 1.03 | locus YGL248W, strain PDE1, hits give low values 1.01 | locus YGL253W, strain hxk2, hits give low values 0.989 | locus YGR078C, strain PAC10, hits give low values 0.989 | locus YGR135W, strain pre9, hits give low values 0.987 | locus YGR229C, strain SMI1, hits give low values 1.01 | locus YGR252W, strain gcn5, hits give low values 0.961 | locus YHR013C, strain ard1, hits give low values 1 | locus YHR027C, strain rpn1, hits give low values 1 | locus YHR030C, strain SLT2, hits give low values 0.999 and 1.02 | locus YHR079C, strain IRE1 (second series), hits give low values 0.984 | locus YHR079C, strain IRE1, hits give low values 0.996 | locus YHR094C, strain hxt1, hits give low values 0.971 | locus YHR129C, strain ARP1, hits give low values 1 | locus YHR142W, strain chs7, hits give low values 0.997 | locus YHR200W, strain rpn10, hits give low values 0.959 | locus YIL066C, strain RNR3, hits give low values 0.968 | locus YIL073C, strain SPO22, hits give low values 0.906 | locus YIL125W, strain kgd1, hits give low values 0.987 | locus YIR030C, strain dcg1, hits give low values 0.981 | locus YJL092W, strain hpr5, hits give low values 1.01 | locus YJL095W, strain BCK1 (second series), hits give low values 1.02 | locus YJL095W, strain BCK1, hits give low values 0.998 and 0.981 | locus YJL115W, strain asf1, hits give low values 1.01 | locus YJL129C, strain trk1, hits give low values 1.03 | locus YJL134W, strain LCB3, hits give low values 1 | locus YJL154C, strain vps35, hits give low values 1.01 | locus YJL164C, strain tpk1, hits give low values 0.989 | locus YJL166W, strain qcr8, hits give low values 1.01 | locus YJL168C, strain set2, hits give low values 0.98 | locus YJL187C, strain SWE1 (second series), hits give low values 0.988 | locus YJL187C, strain SWE1, hits give low values 1.01 | locus YJR043C, strain POL32, hits give low values 0.998 | locus YJR066W, strain TOR1, hits give low values 0.954
